# Shown are actives, neighbours in structure and some others; about 3.5% of the full set was active somewhere.
# GPR151 ag: human GPR151 activation | actives 1% (n = 650,000) | Q8TDV0 | activation, % at 11.2 µM | PathHunter beta-arrestin GPR151 cells, luminescence; in the data active = activation above about 4.9%
# Target sequence (Q8TDV0 whole entry, looked up): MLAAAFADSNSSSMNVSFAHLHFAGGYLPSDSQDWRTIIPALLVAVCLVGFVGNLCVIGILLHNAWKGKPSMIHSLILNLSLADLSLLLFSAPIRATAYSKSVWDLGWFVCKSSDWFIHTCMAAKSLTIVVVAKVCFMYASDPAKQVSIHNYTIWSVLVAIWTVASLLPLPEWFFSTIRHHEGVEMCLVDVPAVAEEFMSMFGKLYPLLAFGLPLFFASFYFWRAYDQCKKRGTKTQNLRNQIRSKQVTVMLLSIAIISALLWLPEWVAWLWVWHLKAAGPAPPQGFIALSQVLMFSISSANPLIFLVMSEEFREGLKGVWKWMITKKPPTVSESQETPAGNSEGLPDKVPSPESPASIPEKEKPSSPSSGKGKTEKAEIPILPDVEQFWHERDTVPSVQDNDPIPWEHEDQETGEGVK
# FBW7 activator: human FBW7 E3 ligase activation, primary screen | Q969H0 | AlphaScreen FBW7–phospho-cyclin E peptide binding, activator screen | normalized activity (activation), % at 26.1 µM | actives 0.13% (n = 650,000) | AID 1259310; in the data active = normalized activity above about 1.9%;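 also: purified mutant Fbw7 with reduced substrate affinity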
# TEAD-YAP inh: TEAD-YAP interaction inhibition; actives 1.4% (n = 640,000); inhibition, % at 9.12 µM; HEK-TIYL cells, TEAD-Gal4/YAP UAS-luciferase luminescence; AID 1259422; in the data active = inhibition above about 32%
# MITF inh: blocks human microphthalmia-associated transcription factor | O75030 | AlphaScreen MITF homodimerization, bead proximity signal | inhibition, % at 2.6 µM | actives 0.91% (n = 650,000) | AID 1259374; in the data active = inhibition above about 50%
# MITF inh conf: confirmation of human MITF inhibitors | shares compounds with MITF inh | AlphaScreen MITF homodimerization, biotin/His-MITF beads | inhibition, % at 2.6 µM | actives 16% (n = 4,700) | AID 1259372;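 active = inhibition above a cutoff derived from the DMSO control wells, cut at about 28% in these data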;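 also: inhibitors lower the bead chemiluminescence by keeping MITF from dimerizing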
# AlphaScreen intf2: AlphaScreen optical interference, counter-screen; shares compounds with MITF inh; LysRS AlphaScreen counterscreen, signal interference, triplicate; inhibition, % at 2.6 µM; actives 7.6% (n = 4,700); AID 1259376;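 active = inhibition above a cutoff derived from the DMSO control wells, cut at about 30% in these data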
# A number is an active result; – = inactive; · = no result given.
SMILES,GPR151 ag,FBW7 activator,TEAD-YAP inh,MITF inh,MITF inh conf,AlphaScreen intf2
O=C1CCC(CCC(=O)N2CCc3c([nH]c4ccccc34)C2c2cc(F)ccc2F)=NN1 (stereo not given),–,–,–,–,·,·
C=CCOc1c(Cl)cc(CNn2nnnc2N)cc1OC,–,–,–,–,·,·
O=C(COc1ccccc1Br)NCc1ccccc1,–,–,–,–,·,·
COc1ccc(CNC(=O)CN(C)Cc2ccc(C(C)(C)C)cc2)cc1,–,–,–,74,–,–
Cc1ccc(Cn2nnc3c(=O)[nH]c(C4CCN(C(=O)C(F)(F)F)CC4)nc32)cc1,–,–,–,75,–,–
COc1ccc(/C=C(\C#N)C(=O)Oc2ccc([N+](=O)[O-])c3cccnc23)cc1,–,–,–,54,51,99
C=CCc1ccc(OCCCCN2CCNCC2)c(OC)c1,–,–,–,67,–,–
C/C(=N\Nc1nc2ccccc2o1)c1ccccn1,–,–,–,55,–,–
CCn1c2ccccc2c2cc(CN3CCN(Cc4ccc(SC)cc4)CC3)ccc21,–,–,–,63,–,–
COc1cc(CN2CCN(C(=O)CC(C)C)CC2)c([N+](=O)[O-])cc1OC,–,–,–,59.5,–,–
CCC(=O)c1ccc2c(c1)OCCO2,–,–,–,–,·,·

# Bioassay records deposited in PubChem by The Scripps Research Institute Molecular Screening Center.
